The panel holds about 79,000 compounds, 15% with a hit somewhere; the sample as a whole holds those more often. Values without a mark were called inactive. Calls of active or inactive are those of the source. Rule as the data show it: active = growth inhibition above about 70%; inactive = the rest.

From PubChem BioAssay (NCI) come the findings set out here.

Experiment [1] can be described thus: NCI Yeast Anticancer Drug Screen. Data for the rad50 strain (AID 155).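 Also: 0% = growth of vehicle-only cultures of the same strain.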 The settings on record: S. cerevisiae rad50 strain growth inhibition; at 50.0 µM; active compounds read high. Put shortly:
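Yeast carrying a defined DNA repair defect were exposed to test compounds, and growth was compared with vehicle-treated controls to give percent inhibition.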

A short description of experiment [2]: NCI Yeast Anticancer Drug Screen. Data for the mec2-1 strain (AID 157). Particulars: S. cerevisiae mec2-1 strain, at 50.0 µM, active compounds read high. Put shortly: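 Vehicle-treated cultures served as reference for growth inhibition of compound-exposed mec2-1 yeast.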
The nature of experiment [3]: NCI Yeast Anticancer Drug Screen. Data for the sgs1 mgt1 strain (AID 161).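 Also: 0% = growth of cultures given vehicle only.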 The settings on record: S. cerevisiae sgs1 mgt1 strain, at 50.0 µM, active compounds read high. The gist of the method: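 Genetically altered yeast, compound exposure, growth inhibition relative to vehicle.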
The nature of experiment [4]: NCI Yeast Anticancer Drug Screen. Data for the cln2 rad14 strain (AID 165).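 Also: 0% = growth equal to vehicle treated cultures.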 The settings on record: S. cerevisiae cln2 rad14 strain, at 50.0 µM, active compounds read high. Put shortly:
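Each compound was tested on cln2 rad14 yeast. Inhibition of growth was calculated against vehicle-exposed controls.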

Experiment [5] can be described thus: NCI Yeast Anticancer Drug Screen. Data for the bub3 strain (AID 167). The settings on record: S. cerevisiae bub3 mutant strain, at 50.0 µM, active compounds read high. The gist of the method: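 Compounds were applied to a genetically altered yeast strain carrying a cell-cycle control defect. Growth inhibition was scored against vehicle-treated controls.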
Experiment [6] can be described thus: NCI Yeast Anticancer Drug Screen. Data for the mlh1 rad18 strain (AID 175). Particulars: S. cerevisiae mlh1 rad18 strain growth inhibition; at 50.0 µM; active compounds read high. Put shortly:
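Vehicle-treated cultures served as the reference for growth inhibition in a yeast strain carrying DNA damage repair alterations exposed to each compound.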

As to `NC(=S)N/N=C/c1ccccc1S(=O)(=O)O`, the growth inhibition in experiment [1] is 1.9%; in experiment [2], -12.8%; in experiment [3] it was -9.75%; in experiment [4], -16.2%; in experiment [5], 0.05%; in experiment [6], -4.7%.
Turning to `O=C1CSC(c2c[nH]c3ccccc23)N1c1cccc([N+](=O)[O-])c1` (stereo not given), the growth inhibition in experiment [1] is -61.2%; in experiment [2], -39.5%; in experiment [3] it was -59.9%; in experiment [4] it was -0.7%; in experiment [5], -59%; in experiment [6] it was -39%.
For the compound `OC(CCN1CCC2CCC(C2)C1)(c1ccccc1)c1ccc(Cl)cc1` (stereo not given), the growth inhibition in experiment [1] was -4.55%; in experiment [2], -16.1%; in experiment [3], 14%; in experiment [4], -26.5%; in experiment [5], 4.4%; in experiment [6], -17.2%.
Take `NC(Cc1ccc(OC(c2ccccc2)(c2ccccc2)c2ccccc2)cc1)C(=O)O` (stereo not given): the growth inhibition is -23.6% in experiment [1]; -9.5% in experiment [2]; 0.75% in experiment [3]; -18.4% in experiment [4]; -6.1% in experiment [5]; -12.2% in experiment [6].
Consider `CCOC(=O)NC(=O)c1cn(CCCOC(=O)CCCCCCCCCCC(=O)OCCCn2cc(C(=O)NC(=O)OCC)c(=O)[nH]c2=O)c(=O)[nH]c1=O`, for which the growth inhibition in experiment [1] is -28.5%; in experiment [2], -24.2%; in experiment [3], -12.4%; in experiment [4], 18.6%; in experiment [5], -0.95%; in experiment [6] it was -18.9%.
For the compound `COC(=O)C1=CCOc2c1c(C(=O)OC)nn2C`, the growth inhibition is -4.8% in experiment [1]; -8.15% in experiment [2]; -2.4% in experiment [3]; 6.1% in experiment [4]; -11.2% in experiment [5]; 24.9% in experiment [6].
For `CC(C)(CCCCC(C)(C)NC1=NCCO1)NC1=NCCO1`, the growth inhibition was -0.2% in experiment [1]; -8.8% in experiment [2]; 9.9% in experiment [3]; -20.6% in experiment [4]; -4.45% in experiment [5]; -9.4% in experiment [6].
As for `O=C1c2ccccc2C(=O)c2c(Cl)cccc21`, the growth inhibition in experiment [1] is 56.6%; in experiment [2] it was 4.7%; in experiment [3], -19.2%; in experiment [4], -39.5%; in experiment [5], -9.35%; in experiment [6], 7.35%.
Consider `COC(=O)NCc1nc2cc3c[nH][nH]c3cc2n1`, for which the growth inhibition is -8.15% in experiment [1]; 0.05% in experiment [2]; 14.9% in experiment [3]; -16% in experiment [4]; 11.6% in experiment [5]; 11.2% in experiment [6].
For the compound `CCON=C1C(C)(C)C(C)(C)C(C)(C)C1(C)C`, the growth inhibition was -13.4% in experiment [1]; 0.2% in experiment [2]; -24.6% in experiment [3]; 37.4% in experiment [4]; -16.1% in experiment [5]; -2.05% in experiment [6].
As for `O.[Cl][Co]([Cl])[Cl].c1c[nH]cn1.c1c[nH]cn1`, the growth inhibition was -0.85% in experiment [1]; -5.6% in experiment [2]; 15% in experiment [3]; 1.95% in experiment [4]; 8.4% in experiment [5]; -2.7% in experiment [6].
For `CNC(=O)C(C)Oc1ccc(OCC2CCCCC2)cc1` (stereo not given), the growth inhibition in experiment [1] was -0.8%; in experiment [2] it was -44.2%; in experiment [3] it was -14.4%; in experiment [4], -35.5%; in experiment [5], -46.9%; in experiment [6], -55.6%.
For `CN(C)c1ccc(C(=O)CCCN2CCC(O)(c3ccc(Cl)cc3)CC2)cc1`, the growth inhibition in experiment [1] was 37.4%; in experiment [2], 14.8%; in experiment [3], 36.6%; in experiment [4], 6.4%; in experiment [5] it was 18.1%; in experiment [6], 21.9%.
With `O=C1NC(=O)C(c2ccccc2)(C2CCOCC2)N1` (stereo not given), the growth inhibition in experiment [1] was 11.1%; in experiment [2] it was 3.05%; in experiment [3], -2.65%; in experiment [4] it was -54.9%; in experiment [5] it was -9.65%; in experiment [6], 28.4%.
`N#C/C(=C/N1CCNC1=S)C(N)=O`: the growth inhibition in experiment [1] was 4.95%; in experiment [2], 5%; in experiment [3], 9.5%; in experiment [4], 23.9%; in experiment [5], -2.8%; in experiment [6] it was 12.4%.
Take `CC(C)(O)C1CCC/C1=N/NC(N)=O` (stereo not given): the growth inhibition in experiment [1] was -7.5%; in experiment [2], 5%; in experiment [3], 5.2%; in experiment [4], 3.55%; in experiment [5], -10.3%; in experiment [6], -11.3%.
For `C=C1SC(=Nc2c(C)cccc2Cl)N(C(=O)c2sc3ccccc3c2Cl)C12CCCCC2`, the growth inhibition in experiment [1] is 8.05%; in experiment [2], -16%; in experiment [3], 2.3%; in experiment [4], 5.6%; in experiment [5] it was 8.85%; in experiment [6], 8.75%.
Take `Nc1c(Br)cc2c([nH]c(=O)c3cc(Br)ccc32)c1Br`: the growth inhibition in experiment [1] was 47.1%; in experiment [2], 32.2%; in experiment [3], 27.1%; in experiment [4], 27.8%; in experiment [5] it was 8.75%; in experiment [6], 32.1%.
`Cc1ccc(CNC(=S)NC2CCCCC2)cc1C`: the growth inhibition was 87.6% (active) in experiment [1]; 96% (active) in experiment [2]; 94.2% (active) in experiment [3]; 83.5% (active) in experiment [4]; 90% (active) in experiment [5]; 96.3% (active) in experiment [6].
For the compound `CCOC(=O)C(=O)C(C(=O)OCC)C(C)C(=O)OCC` (stereo not given), the growth inhibition in experiment [1] is 1.9%; in experiment [2], -8.3%; in experiment [3] it was 8.2%; in experiment [4], -41.1%; in experiment [5], 6.65%; in experiment [6], -11.2%.
